PubChem BioAssay (EPA / NIEHS)
Several values for one entry are separate records, joined by “and”; a condition that tells them apart may be missing. Equal entries are not always repeated. More than one record can exist for a structure, and the calls need not agree. Activity calls are given as the source filed them. The calls were made as follows: active = hit-call score of the fitted dose curve at least 0.9, where 1 is the maximum; inactive = score below 0.9.

Columns and labels:
[1] = read-out: Interferon-gamma inducible Protein 10 (IP10), CXCL10 (gene 3627); assay: BSK_BE3C_IP10: BioMAP Diversity Plus: BE3C Assay for Interferon-gamma inducible Protein 10 (IP10) Biomarker Activity (AID 2283034); conditions: primary human bronchial epithelial cells; actives raise or lower the signal
Procedure, shortened: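 Using primary human bronchial epithelial cultures, the assay captures IP-10 by ELISA one day (24 h) after exposure. Parallel SRB staining of total protein flags overt cytotoxicity. Fits run bidirectionally relative to DMSO.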

[2] = read-out: Plasminogen activator inhibitor-1 (PAI1), SERPINE1 (gene 5054); assay: BSK_BE3C_PAI1: BioMAP Diversity Plus: BE3C Assay for Plasminogen activator inhibitor-1 (PAI1) Biomarker Activity (AID 2283037); conditions: primary human bronchial epithelial cells; actives raise or lower the signal
Procedure, shortened: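 PAI-1 biomarker levels in treated human bronchial epithelial cells are determined by ELISA at 24 h. Both increases and decreases relative to DMSO are fitted.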

[3] = read-out: urokinase plasminogen activator (uPA), PLAU (gene 5328); assay: BSK_BE3C_uPA: BioMAP Diversity Plus: BE3C Assay for urokinase plasminogen activator (uPA) Biomarker Activity (AID 2283038); conditions: primary human bronchial epithelial cells; actives raise or lower the signal
Procedure, shortened: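 Human primary bronchial epithelial cells were exposed to chemical for 24 h, then uPA levels were measured by ELISA. Responses were fitted bidirectionally against DMSO as negative control and baseline. Parallel SRB staining of total protein gauged overt cytotoxicity.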

[4] = read-out: Urokinase-type plasminogen activator receptor (uPAR), PLAUR (gene 5329); assay: BSK_BE3C_uPAR: BioMAP Diversity Plus: BE3C Assay for Urokinase-type plasminogen activator receptor (uPAR) Biomarker Activity (AID 2283039); conditions: primary human bronchial epithelial cells; actives raise or lower the signal;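 also: cells exposed to compound for one day before measurement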
Procedure, shortened: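 A uPAR ELISA serves as the readout, taken 24 h after treating primary human bronchial epithelial cells. Responses in either direction are fitted against DMSO, which defines baseline activity.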

[5] = read-out: Interleukin-6 (IL6), IL6 (gene 3569); assay: BSK_CASM3C_IL6: BioMAP Diversity Plus: CASM3C Assay for Interleukin-6 (IL6) Biomarker Activity for (AID 2283040); conditions: primary human coronary artery smooth muscle cells; actives raise or lower the signal
[6] = read-out: Tissue plasminogen activator (tPA), PLAT (gene 5327); assay: BSK_BE3C_tPA: BioMAP Diversity Plus: BE3C Assay for Tissue plasminogen activator (tPA) Biomarker Activity (AID 2283041); conditions: primary human bronchial epithelial cells; actives raise or lower the signal
Procedure, shortened: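 Bidirectional curve fitting relative to DMSO defined activity, with tPA detected by ELISA in chemically treated human bronchial epithelial primary cells at 24 hours.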

[7] = read-out: Interleukin-8 (IL8), CXCL8 (gene 3576); assay: BSK_CASM3C_IL8: BioMAP Diversity Plus: CASM3C Assay for Interleukin-8 (IL8) Biomarker Activity (AID 2283042); conditions: primary human coronary artery smooth muscle cells; actives raise or lower the signal;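 also: IL-8 protein level quantified by ELISA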
[8] = read-out: Human Leukocyte Antigen - DR isotype (HLADR), HLA-DRA (gene 3122); assay: BSK_CASM3C_HLADR: BioMAP Diversity Plus: CASM3C Assay for Human Leukocyte Antigen - DR isotype (HLADR) Biomarker Activity (AID 2283043); conditions: primary human coronary artery smooth muscle cells; actives raise or lower the signal;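 also: cell-surface HLA-DR protein level quantified by ELISA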
[9] = read-out: Macrophage colony-stimulating factor (MCSF), CSF1 (gene 1435); assay: BSK_CASM3C_MCSF: BioMAP Diversity Plus: CASM3C Assay for Macrophage colony-stimulating factor (MCSF) Biomarker Activity (AID 2283044); conditions: primary human coronary artery smooth muscle cells; actives raise or lower the signal;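 also: M-CSF protein amount quantified by ELISA after 24 h exposure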
[10] = read-out: Low-density lipoprotein receptor (LDLR), LDLR (gene 3949); assay: BSK_CASM3C_LDLR: BioMAP Diversity Plus: CASM3C Assay for Low-density lipoprotein receptor (LDLR) Biomarker Activity (AID 2283045); conditions: primary human coronary artery smooth muscle cells; actives raise or lower the signal;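 also: LDLR protein level on the cell surface quantified by ELISA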
[11] = read-out: Monocyte Chemoattractant Protein-1 (MCP1), CCL2 (gene 6347); assay: BSK_CASM3C_MCP1: BioMAP Diversity Plus: CASM3C Assay for Monocyte Chemoattractant Protein-1 (MCP1) Biomarker Activity (AID 2283046); conditions: primary human coronary artery smooth muscle cells; actives raise or lower the signal;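 also: MCP-1 level quantified by ELISA 24 h after dosing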
[12] = BSK_CASM3C_Proliferation: Cell Proliferation Assessment in the BioMAP Diversity Plus: CASM3C Assay (AID 2283047); conditions: primary human coronary artery smooth muscle cells;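 also: sulforhodamine B total protein stain as relative cell number at 560 nm; sub-confluent cells exposed 48 h before staining; fitted both ways against DMSO so gain or loss of cell number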
[13] = read-out: Monokine induced gamma interferon (MIG), CXCL9 (gene 4283); assay: BSK_CASM3C_MIG: BioMAP Diversity Plus: CASM3C Assay for Monokine induced gamma interferon (MIG) Biomarker Activity (AID 2283048); conditions: primary human coronary artery smooth muscle cells; actives raise or lower the signal
[14] = read-out: serum amyloid A (SAA), SAA1 (gene 6288); assay: BSK_CASM3C_SAA: BioMAP Diversity Plus: CASM3C Assay for serum amyloid A (SAA) Biomarker Activity (AID 2283049); conditions: primary human coronary artery smooth muscle cells; actives raise or lower the signal;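 also: SAA protein level quantified by ELISA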
[15] = BSK_CASM3C_SRB: Viability Assessment in the BioMAP Diversity Plus: CASM3C Assay (AID 2283050); conditions: primary human coronary artery smooth muscle cells
[16] = read-out: Thrombomodulin, THBD (gene 7056); assay: BSK_CASM3C_Thrombomodulin: BioMAP Diversity Plus: CASM3C Assay for Thrombomodulin Biomarker Activity (AID 2283051); conditions: primary human coronary artery smooth muscle cells; actives raise or lower the signal;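 also: thrombomodulin protein level measured by ELISA 24 h after dosing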
[17] = read-out: Tissue Factor, F3 (gene 2152); assay: BSK_CASM3C_TissueFactor: BioMAP Diversity Plus: CASM3C Assay for Tissue Factor Biomarker Activity (AID 2283052); conditions: primary human coronary artery smooth muscle cells; actives raise or lower the signal;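 also: cell surface tissue factor protein level read by ELISA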
[18] = read-out: Interferon-gamma inducible Protein 10 (IP10), CXCL10 (gene 3627); assay: BSK_hDFCGF_IP10: BioMAP Diversity Plus: hDFCGF Assay for Interferon-gamma inducible Protein 10 (IP10) Biomarker Activity (AID 2283053); conditions: primary human foreskin fibroblasts; actives raise or lower the signal
Procedure, shortened: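 IP-10 levels, quantified by ELISA, are taken from human foreskin fibroblast cultures 24 h after chemical treatment, with DMSO serving as negative control and baseline for bidirectional analysis.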

[19] = read-out: Urokinase-type plasminogen activator receptor (uPAR), PLAUR (gene 5329); assay: BSK_CASM3C_uPAR: BioMAP Diversity Plus: CASM3C Assay for Urokinase-type plasminogen activator receptor (uPAR) Biomarker Activity (AID 2283054); conditions: primary human coronary artery smooth muscle cells; actives raise or lower the signal;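 also: cell-surface uPAR protein level quantified by ELISA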

Measured: AC50

[Cd+2].[Cl-].[Cl-]
inactive: [1] | [2] | [3] | [4] | [6] | [7] | [16]
active: [1] 20 µM | [2] 3.97 µM | [3] 29.9 µM | [5] 4.02 µM and 2.92 µM | [6] 26 µM | [8] 9.22 µM and 6.47 µM | [9] 6.22 µM and 3.72 µM | [10] 6.42 µM and 6.31 µM | [11] 7.14 µM and 4.39 µM | [12] 2.7 µM and 2.27 µM | [13] 4.6 µM and 4.58 µM | [14] 3.68 µM and 2.71 µM | [15] 15.4 µM and 15.2 µM | [17] 5.81 µM and 8.45 µM | [18] 15.9 µM and 13.5 µM | [19] 9.94 µM and 6.24 µM
